The target of experiment [1] is ATP-dependent translocase ABCB1 (Homo sapiens) (UniProt P08183). Nature of the experiment: MDR1 (ABCB1) efflux transporter inhibition, cell-based (AID 377; in the data active = fluorescence slope change above about 50%). To be noted: MDR1-expressing cells, fluorescent substrate accumulation slope; stronger effect = higher value; concentration not given here.
Experiment [2] in a line: circadian clock period modulators, cell-based, LOPAC library, luminescence reporter (AID 2774; call rule not given here;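 also: values are relative to mean of DMSO wells on each plate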). As to conditions: circadian reporter cells, at 7 µM, actives lie on both sides.
Experiment [3] is described as follows: hESC survival regulators, cell-based (AID 493140; call rule not given here;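 also: cells exposed to compounds for four days before counting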). As to conditions: human embryonic stem cell survival screen; stronger effect = higher value.
A short description of experiment [4]: liver-stage malaria parasite growth inhibition, primary screen, cell-based, HepG2, luciferase luminescence, HepG2 viability (AID 624349; in the data active = parasite load remaining mostly below about 12%, no sharp cut-off; inactive = mostly above about 10%;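 also: 100% = mean of DMSO negative control wells on the same plate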). To be noted: P. berghei liver stage in HepG2, luciferase luminescence, concentration not given here; parasite load remaining: stronger effect = lower value; viability: measured here: HepG2 viability without parasites.
The nature of experiment [5]: sensitizers of A549 cells to miR-34 induction, primary screen, imaging, A549 dox-inducible miR-34, nuclei and caspase counts (AID 1347080;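 active = compounds whose cell count with miR-34 switched on is under 0.7 times the count with it off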). As to conditions: A549 miR-34 inducible, Hoechst nuclei count, 48 h.
Experiment [6] has as its system Hepatitis C virus NS3 helicase. Nature of the experiment: HCV NS3 helicase inhibitors, primary screen, biochemical, fluorescence polarization, LOPAC1280 library (AID 687035; in the data active = inhibition above about 37%). To be noted: Purified HCV NS3 helicase, Cy5-dT15 ssDNA binding fluorescence polarization; stronger effect = higher value; concentration not given here. (In general: Fluorescence polarisation rises when a labelled molecule tumbles more slowly, as on binding a larger partner.)

Experiment [7] in a line: Cy5 fluorescence quenching or enhancement artefacts, artefact control for HCV NS3 helicase inhibitor project, biochemical, LOPAC1280 (AID 687037; call rule not given here). To be noted: Cy5-DNA-NS3h complex fluorescence interference counterscreen. Background: A counterscreen serves to expose hits that act by an unwanted route or on another target.
Experiment [8] in a line: viability rescue of complex I mutant cybrids, primary screen, cell-based, galactose medium, ATP luminescence (AID 1645843;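 active = z-score of at least 1.8 in each of two replicates, scored against plate mean and spread of sample wells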;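 also: positive z means more ATP and so rescue of galactose-driven cybrid death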). To be noted: complex I mutant cybrid cells, 72 h, stronger effect = higher value.
Experiment [9] is described as follows: LFS_MB_P medulloblastoma growth inhibition, cell-based, chromothripsis tumors, cisplatin or BGB combos (AID 1671449).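 Also: cells exposed for 96 hours; 0% = vehicle DMSO and 100% = killing by high DMSO.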 As to conditions: LFS_MB_P medulloblastoma cells.
Experiment [10] can be described thus: HDN33 neuroblastoma growth inhibition, cell-based, chromothripsis tumors, cisplatin or BGB combos (AID 1671450).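 Also: cells exposed to compound for four days; 0% = vehicle DMSO and 100% = cell killing by high DMSO.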 To be noted: HDN33 neuroblastoma cells, stronger effect = higher value.
A short description of experiment [11]: ICB984 medulloblastoma cell growth inhibition, synergistic combos for chromothripsis tumors, cisplatin or BGB combos (AID 1671451; call rule not given here;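 also: cells exposed for 96 hours before readout; 0% = vehicle DMSO and 100% = killing by high DMSO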). To be noted: ICB984 medulloblastoma cells, drug combinations, stronger effect = higher value.
A short description of experiment [12]: LFS_MB_1R medulloblastoma cell growth inhibition, synergistic combos for chromothripsis tumors, cisplatin or BGB combos (AID 1671452).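 Also: cells exposed for 96 hours before readout.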 As to conditions: LFS_MB_1R medulloblastoma cells, stronger effect = higher value.
Experiment [13] can be described thus: HTB85 osteosarcoma cell growth inhibition, synergistic combos for chromothripsis tumors, BGB or cisplatin IC20 combos (AID 1671453).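 Also: cells exposed for 96 hours before readout; 0% = vehicle DMSO and 100% = high DMSO killing control.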 As to conditions: HTB85 osteosarcoma cells, drug combinations, stronger effect = higher value.
Experiment [14] in a line: CRL2098 osteosarcoma cell growth inhibition, synergistic combos for chromothripsis tumors, BGB or cisplatin IC20 combos (AID 1671454).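 Also: cells exposed for 96 h before readout; 0% = vehicle DMSO and 100% = killing by high DMSO.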 To be noted: CRL2098 osteosarcoma cells, drug combinations, stronger effect = higher value.
The nature of experiment [15]: HD-MB03 medulloblastoma cell growth inhibition, synergistic combos for chromothripsis tumors, BGB or cisplatin IC20 combos (AID 1671455; in the data active = inhibition above about 83%;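 also: 0% = vehicle DMSO and 100% = high DMSO as cytotoxic control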). As to conditions: HD-MB03 medulloblastoma cells, stronger effect = higher value.
The nature of experiment [16]: UWB1.289 ovarian carcinoma cell growth inhibition, synergistic combos for chromothripsis tumors, BGB or cisplatin combos (AID 1671456).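 Also: cells exposed to compound for four days; 0% = vehicle DMSO and 100% = killing by high DMSO.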 To be noted: UWB1.289 ovarian carcinoma cells, stronger effect = higher value.
Experiment [17] can be described thus: LFS_MB_2R medulloblastoma cell growth inhibition, synergistic combos for chromothripsis tumors, cisplatin combos (AID 1671457).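 Also: cells exposed to compound for four days before readout.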 As to conditions: LFS_MB_2R medulloblastoma cells, stronger effect = higher value.
Experiment [18] in a line: MDA-MB-436 breast carcinoma cell growth inhibition, synergistic combos for chromothripsis tumors, BGB or cisplatin combos (AID 1671458; call rule not given here;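 also: cells exposed for 96 hours; 0% = vehicle DMSO and 100% = killing by high DMSO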). As to conditions: MDA-MB-436 breast carcinoma growth inhibition, drug combinations, stronger effect = higher value.
Experiment [19] can be described thus: UWB1.289_BRCA1 ovarian cancer growth, cell-based, BGB or cisplatin combinations (AID 1671459). As to conditions: UWB1.289 BRCA1 ovarian carcinoma, drug combinations, stronger effect = higher value.
Experiment [20] can be described thus: human astrocyte viability loss, single and combined drugs, cytotoxicity control for chromothriptic childhood tumor combination screen, cell-based, BGB or cisplatin IC20 combos (AID 1671460).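 Also: cells exposed to compounds for 96 hours before viability readout; 0% = vehicle and 100% = killing control.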 As to conditions: Human astrocytes, drug combinations, stronger effect = higher value.
Experiment [21] in a line: growth inhibition of BT084 medulloblastoma cells, cell-based, ICGC_MB145, cisplatin and BGB IC40 combos (AID 1671461).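 Also: cells exposed to drugs for 96 hours; 0% = vehicle DMSO and 100% = high DMSO full killing control.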 To be noted: drug combinations, stronger effect = higher value.
Experiment [22] is described as follows: growth inhibition of RCMB18 medulloblastoma cells, cell-based, cisplatin and BGB IC40 combos (AID 1671462).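 Also: cells exposed to compound for four days.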 To be noted: stronger effect = higher value.
A short description of experiment [23]: growth inhibition of CRL1545 osteosarcoma cells, cell-based, cisplatin and BGB IC20 combos (AID 1671464).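 Also: cells exposed to compound for 96 hours before readout; 0% = vehicle DMSO and 100% = high DMSO killing control.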 To be noted: stronger effect = higher value.
Setting [24] is: stronger effect = lower value, cell number ratio, induced over uninduced.
[25] abbreviates: measured here: relative caspase fold change +Dox/-Dox.
The mark [26] stands for this setting: measured here: total cells with miR-34 induction, stronger effect = lower value.
Where [27] appears, read: measured here: total cells without miR-34 induction.
Setting [28] is: measured here: combination with BGB IC40, at 0.05 µM.
Where [29] appears, read: measured here: with BGB IC20 combination, at 0.5 µM.
[30] abbreviates: measured here: with cisplatin IC20 combination, at 0.5 µM.
Where [31] appears, read: measured here: combination with cisplatin, at 0.5 µM.
Where [32] appears, read: measured here: combination with cisplatin, at 5 µM.

Records with an inconclusive call do not appear. Active and inactive are the calls of the source. Rule as the data show it, unless noted: active = inhibition above about 80%; inactive = the rest.

Chain of ATP-dependent translocase ABCB1 (Homo sapiens) (P08183 whole entry, looked up): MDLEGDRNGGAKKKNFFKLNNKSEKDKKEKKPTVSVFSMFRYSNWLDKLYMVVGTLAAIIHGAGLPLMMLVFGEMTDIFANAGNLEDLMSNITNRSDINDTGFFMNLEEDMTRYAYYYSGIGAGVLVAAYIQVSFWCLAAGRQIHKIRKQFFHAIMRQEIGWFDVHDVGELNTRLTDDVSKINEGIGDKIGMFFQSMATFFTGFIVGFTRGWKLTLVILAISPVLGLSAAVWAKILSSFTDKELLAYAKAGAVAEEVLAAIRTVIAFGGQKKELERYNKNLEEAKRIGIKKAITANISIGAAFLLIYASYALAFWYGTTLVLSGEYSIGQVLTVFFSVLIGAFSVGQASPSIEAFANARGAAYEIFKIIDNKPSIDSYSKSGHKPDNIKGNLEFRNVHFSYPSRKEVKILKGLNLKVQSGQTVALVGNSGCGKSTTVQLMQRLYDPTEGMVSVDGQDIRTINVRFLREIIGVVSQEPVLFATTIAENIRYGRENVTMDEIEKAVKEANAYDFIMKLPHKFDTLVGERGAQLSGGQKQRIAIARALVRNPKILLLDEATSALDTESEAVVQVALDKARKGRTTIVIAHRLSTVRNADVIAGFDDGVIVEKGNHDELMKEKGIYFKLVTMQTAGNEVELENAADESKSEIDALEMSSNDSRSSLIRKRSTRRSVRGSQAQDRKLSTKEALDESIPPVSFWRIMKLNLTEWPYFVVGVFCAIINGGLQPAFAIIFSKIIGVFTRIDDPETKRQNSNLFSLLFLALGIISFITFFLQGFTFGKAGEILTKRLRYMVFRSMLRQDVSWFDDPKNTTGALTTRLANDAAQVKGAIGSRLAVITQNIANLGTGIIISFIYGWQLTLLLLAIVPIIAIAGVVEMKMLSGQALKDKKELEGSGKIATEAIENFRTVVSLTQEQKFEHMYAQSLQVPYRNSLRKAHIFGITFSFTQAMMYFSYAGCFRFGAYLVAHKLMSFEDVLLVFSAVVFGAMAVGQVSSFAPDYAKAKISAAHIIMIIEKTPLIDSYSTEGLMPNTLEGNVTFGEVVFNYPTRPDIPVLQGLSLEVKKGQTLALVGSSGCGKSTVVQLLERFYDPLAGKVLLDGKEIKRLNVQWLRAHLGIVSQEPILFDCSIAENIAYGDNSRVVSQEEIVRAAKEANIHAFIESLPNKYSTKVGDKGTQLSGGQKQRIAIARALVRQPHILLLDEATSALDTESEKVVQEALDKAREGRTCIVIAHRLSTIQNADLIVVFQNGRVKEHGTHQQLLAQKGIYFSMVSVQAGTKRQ

Broadly, the viability is a read-out of living cells in per cent, often relative to untreated cells. Take `COc1cc(=O)n(C)c2c(OCC(O)C(C)(C)O)cccc12` (stereo unspecified): the fluorescence slope change in experiment [1] is -8.1% (inactive). Besides, the period change in [2] was -0.165 h (inactive). Besides, the survival in experiment [3] was 2.75 (inactive). Besides, the parasite load remaining in [4] is 88% (inactive). Besides, the viability in experiment [4] was determined as 97.7%. The fold change was 0.801 (inactive) in experiment [5] (setting [24]) and 1.04 in experiment [5] (setting [25]). Moreover, the cell count in experiment [5] (setting [26]) is 8320; in experiment [5] (setting [27]) it was 10400.

What is called inhibition is the drop in the measured response relative to a control, in per cent. For `Nc1nc(SCc2ccc([N+](=O)[O-])cc2)c2ncn([C@@H]3O[C@H](CO)[C@H](O)C3O)c2n1` (stereo partly specified), the period change in experiment [2] is -0.105 h (inactive). Besides, the inhibition in experiment [6] was -2% (inactive). Also, the fluorescence ratio (interference) in experiment [7] was 0.9 (inactive). Also, the results for the fold change in experiment [5] (setting [24]) and in experiment [5] (setting [25]) were 1.08 (inactive) and 0.784, respectively. Further, the cell count in [5] (setting [26]) was 10100; in experiment [5] (setting [27]), 9310. Moreover, the z-score in [8] is -0.085 (inactive).

With `NC[C@H]1O[C@@H](n2cnc3c(N)ncnc32)[C@H](O)[C@@H]1O`, the inhibition in experiment [6] was -3% (inactive). The fluorescence ratio (interference) in experiment [7] was 1 (inactive). Also, the fold change in experiment [5] (setting [24]) is 1.07 (inactive); in experiment [5] (setting [25]), 1.37. For the same compound, the figures for the cell count in [5] (setting [26]) and in experiment [5] (setting [27]) were 9860 and 9210, respectively. Further, the z-score in experiment [8] is 1.03 (inactive).

For the compound `Cc1ccc(NC(=O)CCCCCC(=O)Nc2ccccc2N)cc1`, the fold change in experiment [5] (setting [24]) was 1.01 (inactive); in experiment [5] (setting [25]), 1.02. Further, the results for the cell count in [5] (setting [26]) and in experiment [5] (setting [27]) were 5390 and 5360, respectively. Further, the inhibition in experiment [9] (at 0.5 µM, stronger effect = higher value) was 2.92% (inactive); in experiment [9] (measured here: combination with BGB IC20, at 0.005 µM), -29.8%; in experiment [9] (measured here: combination with BGB IC40, at 0.005 µM), -45%; in experiment [9] (setting [28]), -45.4%; in experiment [9] (measured here: combination with cisplatin, at 0.5 µM, stronger effect = higher value) it was -6.67%; in [9] (measured here: combination with cisplatin, at 5 µM, stronger effect = higher value), 65.8%. The inhibition in [10] (BGB combo, at 5 µM) was 11%; in experiment [10] (at 0.5 µM), -14.2% (inactive); in experiment [10] (cisplatin combo, at 5 µM), 32%; in experiment [10] (setting [29]) it was -21.3%; in [10] (setting [30]) it was -11%; in experiment [10] (single agent, at 5 µM) it was 25.4%. The inhibition in experiment [11] (BGB IC20 combo, at 0.005 µM) was -3.62%; in experiment [11] (BGB IC40 combo, at 0.005 µM), -26.5%; in experiment [11] (BGB IC40 combo, at 0.05 µM), 6.33%; in experiment [11] (at 0.5 µM), -27.2% (inactive); in [11] (cisplatin combo, at 0.05 µM) it was 1.63%; in experiment [11] (cisplatin combo, at 0.5 µM), -36.9%. In addition, the inhibition was -6.29% in experiment [11] (cisplatin combo, at 5 µM); -12.7% in experiment [11] (measured here: 5 uM single agent, at 5 µM); -31.8% (inactive) in [12] (at 0.5 µM); -38% in [12] (setting [28]); -38.7% in [12] (setting [31]); 61.4% in experiment [12] (setting [32]). For the same compound, the inhibition is -11.4% (inactive) in experiment [13] (at 0.5 µM); 11.7% in experiment [13] (measured here: with BGB IC20, at 0.5 µM); 31.2% in [13] (measured here: with BGB IC20, at 5 µM); -26.9% in experiment [13] (measured here: with cisplatin IC20, at 0.5 µM); 33.8% in experiment [13] (measured here: with cisplatin IC20, at 5 µM); 12.7% in [13] (single agent, at 5 µM). Besides, the inhibition in [14] (at 0.5 µM) was -71% (inactive); in experiment [14] (measured here: combination with BGB at IC20, at 0.5 µM) it was -75.9%; in [14] (measured here: combination with cisplatin at IC20, at 0.5 µM) it was -67.2%; in [15] (at 0.5 µM) it was -7.72% (inactive); in [15] (measured here: combo with BGB at IC20, at 0.5 µM) it was 0.828%; in experiment [15] (measured here: combo with cisplatin at IC20, at 0.5 µM), -9.85%. In addition, the inhibition in experiment [16] (at 0.5 µM) was -13.2% (inactive); in experiment [16] (measured here: inhibition with BGB combination, at 0.05 µM), -44.6%; in experiment [16] (measured here: inhibition with cisplatin combination, at 0.05 µM) it was -27.1%; in experiment [17] (at 0.5 µM), -23.5% (inactive); in experiment [17] (setting [31]), -17.5%; in [17] (setting [32]) it was 50.2%. The inhibition in experiment [18] (at 0.5 µM) is -27.5% (inactive); in experiment [18] (measured here: BGB combination, at 0.5 µM) it was -25.9%; in experiment [18] (measured here: BGB combination, at 5 µM) it was -14.6%; in [18] (measured here: cisplatin combination, at 0.5 µM), -44.2%; in [18] (measured here: cisplatin combination, at 5 µM), 15.1%; in experiment [19] (BGB combination, concentration series, at 5 µM) it was 23.3%. Moreover, the inhibition in experiment [19] (at 0.5 µM) was -23.2% (inactive); in experiment [19] (cisplatin combination, concentration series, at 5 µM), 51.6%; in experiment [20] (at 0.5 µM), -11.1% (inactive); in experiment [20] (measured here: combo with BGB IC20, at 0.5 µM), -7.99%; in experiment [20] (measured here: combo with cisplatin IC20, at 0.5 µM), -17.6%; in [21] (at 0.5 µM), -11.1% (inactive). For the same compound, the inhibition was 8.17% in experiment [21] (cisplatin combination, at 0.5 µM); 68.8% in experiment [21] (cisplatin combination, at 5 µM); -52.4% in experiment [21] (measured here: BGB IC40 combination 0.05 uM, at 0.05 µM); 25.1% in [21] (single agent, at 5 µM); 6.99% (inactive) in experiment [22] (at 0.5 µM); 67.3% in experiment [22] (cisplatin combo, at 5 µM). Also, the inhibition was -18.3% in experiment [22] (measured here: BGB IC40 combination, at 0.05 µM); 0.344% in experiment [22] (setting [31]); 35.9% in experiment [22] (single agent, at 5 µM); 6.85% (inactive) in [23] (at 0.5 µM); 21.7% in [23] (setting [29]); -2.22% in experiment [23] (setting [30]). For the same compound, the inhibition in experiment [23] (single agent, at 0.05 µM) was -29%; in [23] (single agent, at 5 µM), 60.5%.

Values taken from PubChem BioAssay.
